Among all 52,000 sequences or so, about 210 (0.4%) were called active. Only a selection was taken, and actives are over-represented in it overall. Unmarked numbers belong to inactive results.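 How the source made its calls: active means gene whose silencing raises cell survival under the drug, median off-target-corrected z-score across its silencing RNAs 2 or more; inactive means the rest.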
assay: Resistance to Poly (ADP-Ribose) Polymerase inhibitor: Gene Identification via Genome-wide siRNA Screen; settings: mouse BRCA2 R2336H ES cells, olaparib, CellTiter-Glo viability; stronger effect = higher value
In short: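 Mouse BRCA2 R2336H ES cells were reverse-transfected with siRNA (20 nM final), treated at 48 h with 500 nM olaparib, and read by CellTiter-Glo after 72 h. Scores: MAD-based z per siRNA, median per gene, seed off-target correction.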

With GGAGCCAAGUGUGAUUACATT against Pias3 the z-score was -1.38 (active).
In the case of GGGCCUAUAUAACAUCUUGTT against Usp11, the z-score is reported as 0.581 (active).
For GGUUGCUUGGAAUUAAAAGTT against Klhl1, the z-score was 1.01 (active).
With “GGAUAAAUGGUUCUAGAAATT against 3110006P09Rik” the z-score was -0.433 (active).
With GGCAUUUGAAGAUGUUUCUTT against Hmgb3 the z-score was 1.56 (active).
In the case of GCUUCACAAGCAGUGUACUTT against Slc37a1, the z-score is reported as 1.96 (active).
In the case of CCUUUUUCUGGAUUGGAAUTT against Klrd1, the z-score is reported as 1.78 (active).
In the case of GGAAGCUGGUUCCUGUUUUTT against Bid3, the z-score is reported as 2.66 (active).
With CCUAAAUUCGGUUUGAAUCTT against Fath the z-score was 2.74 (active).
In the case of GCCAAUGAUGUAGCAAAUUTT against Slc20a1, the z-score is reported as 2.1 (active).
With GGUUGGCCAUAUAAAGAGATT against Smarca3 the z-score was 0.771 (active).
For GGUCCACGGUUACUAAAAATT against Klrd1, the z-score was 2.45 (active).
With GGGUUUUUUUUUUCCUUCCTT against Hsd17b1 the z-score was 1.88 (active).
In the case of GGUAUCAAGUGCAGAAUGUTT against Slc37a1, the z-score is reported as 1.99 (active).
In the case of GCUACAAUAUGACAAGUGUTT against Adamts5, the z-score is reported as 2.82 (active).
For GGAUGAAGAGAAAAAUUGATT against Slc20a1, the z-score was 2.96 (active).

Compared with “GGAUUGCUGUGCCUUAUGATT against 2010004A03Rik”, CCACUUUUUUAGAUCCCUGTT against AA960436 is lower in z-score: 0.503 for the first, -0.149 for the second.

First: GACUCCCACUUACACUCUCTT against Olfr1312
Second: GGUUCUUUAAUAGAACAUGTT against Tyrp1
The z-score of the first is lower: -1.08 for the first, -0.207 for the second.

Going from GGUCAUUGGUCGCUGGUCATT against Gzmm to CGUGGGAUUUAAUGAUCAATT against Nid2, the z-score falls from 1.22 to 0.787.

First: GGGUAUCUUCUGGAAAACATT against Angptl4
Second: GGCUAUGCAGCAUAUUAUATT against Ndufa1
The z-score of the first is higher: 0.203 for the first, -0.819 for the second.

Compared with “GGAAAUUUUGGAGAUGAUATT against 5730444A13Rik”, GGCGAUCUAUCACACUGUGTT against Chst7 is higher in z-score: -0.496 for the first, 1.39 for the second.

First: GGAGGAAGAAACAGAACCATT against A930021G21Rik
Second: GCAGUCUGGUUCUCUCAAATT against Cryl1
The z-score of the first is lower: -2.36 for the first, 2.21 for the second.

Going from CACGGGCAUCCUUGACUCCTT against Mbp to GCAACAUGGCCCUUACCAUTT against Plcb2, the z-score falls from 0.994 to -0.797.

Going from GGCUCCUUAAAGAUAUGUUTT against Nsmaf to GGAAUGUGUUAUGGUGAUUTT against Mgl2, the z-score falls from 0.332 to -0.346.

First: GCCUUUAUAGUCUUAAGCATT against 2810475A17Rik
Second: CCUUCAAUUUCAGUUCAGATT against Olfr1388
The z-score of the first is lower: -1.55 for the first, 0.422 for the second.

Compared with GGUAUUCUCUAAGAAGGAGTT against Ccbl1, GGAGACGUGUCUGAAAGACTT against Glp2r is lower in z-score: -0.635 for the first, -0.752 for the second.

Going from GCCAGCAACAGGAUGAUAUTT against Prkwnk1 to GCUCAGACAUGUUCUUACCTT against BC037527, the z-score rises from -1.02 to 0.547.

First: GCUUAAAACAGACCAUUUUTT against 1700013G20Rik
Second: GCAUUCAAGCAACCACGAATT against Ptdss1
The z-score of the first is higher: 0.824 for the first, -0.153 for the second.

First: GCACUUGGGUAAAAAACUCTT against Bcorl1
Second: GCUGACCCAGCUAUGUACUTT against 4930519N13Rik
The z-score of the first is higher: 0.555 for the first, -0.26 for the second.

First: CCAGAGUAAGAGUAAAAGCTT against Mamdc2
Second: GGCUGUAAUGAGGACUGAUTT against Deb1
The z-score of the first is higher: 1.32 for the first, -1.92 for the second.

Compared with GCAUUUUGACCCAAGUGUUTT against Foxq1, CGAUCUACAUCUGCAUCAUTT against Olfr1212 is lower in z-score: 0.0651 for the first, -0.961 for the second.

Compared with GGCUUUGAUUGAACAUGAGTT against Lypla2, CCAUCUAUGAUCCCAGAGCTT against Fbxw9 is lower in z-score: 0.783 for the first, 0.241 for the second.

Compared with GGACGUGACAGACAUUAUUTT against Htr5b, CCCUAAUAGAACUAAUGAATT against Kpnb1 is lower in z-score: -0.897 for the first, -3.47 for the second.

First: CCUACUUCCUCCAUUUAGGTT against 5033413D22Rik
Second: GGAGUACAGUGAUGACAAGTT against Ing5
The z-score of the first is higher: 1.42 for the first, 0.235 for the second.

Going from GGCAAAUGGUCUUUAUGCATT against Zfp606 to GGGAAGUCACUUUUGUUCCTT against Top2a, the z-score falls from -0.699 to -1.25.

First: GGCCAAAUUCUUCAGCAGATT against Rpl27a
Second: CCAAAACAACCACAAGUAGTT against A930006D11
The z-score of the first is lower: -2.82 for the first, -2.39 for the second.

Compared with GGUGAUAGUCCACGAGGUUTT against Mbc2, GGAGUUUGAGACACUCUGCTT against Apg4d is higher in z-score: -1.31 for the first, 0.266 for the second.

Compared with GGUCCUUCCAUAGUGACGCTT against Igfbp7, GGAAAUAUGAUCCAUCCUGTT against Zfp282 is higher in z-score: 0.24 for the first, 1.65 for the second.

Compared with GGGUAACAGUGGUGAACCUTT against Col1a1, GGAUGCUCUCUUAAAUGGATT against AI595338 is higher in z-score: -1.52 for the first, -0.0806 for the second.

Compared with “GGAAAAUUGAGAUUUCUGCTT against 1110003E01Rik”, GGAUGAAAAAUACUGGUGUTT against Ugt8 is higher in z-score: 1.52 for the first, 3.17 for the second.

Compared with GAAGAUCCACUUCAUCGCCTT against Psmb10, GGAAGACAUGAAAUUGUUCTT against Psma3 is lower in z-score: -1.82 for the first, -2.92 for the second.

First: GGGUGUACAUUGAAAUUAATT against Epha4
Second: GGAAUUUGAUUCUCUGCCUTT against 6820429M01
The z-score of the first is higher: 1.05 for the first, 0.0636 for the second.
